Reference: PubChem BioAssay (EPA / NIEHS)
Values joined by “and” are separate entries in the source; they are usually repeats but may differ in a detail not shown here. Equal entries are not always repeated. Some compounds were tested as several samples or in several runs, with calls that do not always agree. Active and inactive are the calls of the source. How the source made its calls: active means hit-call score of the fitted dose curve at least 0.9, where 1 is the maximum; inactive means score below 0.9.

Assay: BSK_LPS_SRB: Viability Assessment in the BioMAP Diversity Plus: LPS Assay (AID 2283079);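 further: fitted in both directions against DMSO so loss or gain of signal counts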
Conditions: primary human HUVEC with PBMC
Experimental: BSK_LPS is a cell-based, multiplexed-readout assay that uses umbilical vein endothelium and peripheral blood mononuclear cells, a human vascular primary cell co-culture, with measurements taken at 24 hours after chemical dosing in a 96-well plate.BSK_LPS_SRB is an assay component measured in the BSK_LPS assay. It measures 0.1% sulforhodamine related to cell death using Sulforhodamine staining technology.Data from the assay component BSK_LPS_SRB was analyzed into 1 assay endpoint. This assay endpoint, BSK_LPS_SRB, was analyzed with bidirectional fitting relative to DMSO as the negative control and baseline of activity. Using a type of viability reporter, gain or loss-of-signal activity can be used to understand changes in the signaling. Furthermore, this assay endpoint can be referred to as a primary readout, because this assay has produced multiple assay endpoints where this one serves a signaling function. To generalize the intended target to other relatable targets, this assay endpoint is annotated to the cell morphology intended target family, where the subfamily is cell conformation.
The levels of cell surface (or secreted, indicated by the prefix "s") biomarker endpoints were measured by ELISA. Overt cytotoxicity to cells in confluent adherent cultures (all systems other than the BT system) was assessed by measuring total protein levels using sulforhodamine B (SRB) staining in parallel cultures at the time of biomarker measurements, indicated as SRB endpoints. For proliferation assays for adherent cell types, individual cell types are cultured at sub-confluence and relative cell numbers quantified by SRB staining at time points optimized for each system (48 h: 3C and CASM3C systems; 72 h: BT and HDF3CGF systems; 96 h: SAg system). SRB was performed by staining cells with 0.1% SRB after fixation with 10% TCA and reading wells at 560 nm.Viability and proliferation of PBMC (T cells) was quantified by Alamar Blue reduction for the SAg and BT systems. For PBMC viability (referred to as PBMC Cytotoxicity within the assay endpoint names), cells were plated (75,000/well in a 96-well plate) and then chemical samples added for 1 h before addition of activators, SEB and TSST-1 (20 ng/mL final concentration each). Cells were incubated for 90 h. Then, Alamar Blue (20 uL/well) (Invitrogen, Cat DAL1100) was added for 6 h, and the plates were read with a fluorescence microplate reader at 546/580 nm (excitation/emission). For PBMC proliferation, cells were plated and activated as above but incubated for only 16 h prior to addition of Alamar Blue. Plates were read after 6 h.

| Structure (SMILES) | outcome | AC50 |
| --- | --- | --- |
| CCCCCCCCOC(=O)CCCCCCCCC(=O)OCCCCCCCC | inactive | – |
| OC1CCC(C2CCCCC2)CC1 (stereo not given) | inactive | – |
| COc1ccc([N+](=O)[O-])cc1N | inactive | – |
| CN1CCN(c2ccccc2/C=C2\SCCN(c3ccc(Cl)c(Cl)c3)C2=O)CC1 | – | 16.3 µM (active) |
| Cc1oc(-c2ccccc2)nc1CCOc1ccc(C[C@H](Nc2ccccc2C(=O)c2ccccc2)C(=O)O)cc1 | – | 20.6 µM (active) |
| OC1CCCCC1 | inactive | – |
| CC(C)CCCCCCOC(=O)CCCCC(=O)OCCCCCCC(C)C | inactive | – |
| Oc1cc2ccccc2c2ccccc12 | – | 12.1 µM (active) |
| CCN(CC)CCNc1ccc(CNC=O)c2sc3ccc(OC)cc3c(=O)c12 | – | 25.3 µM (active) |
| CC(=O)CC(C)(C)O | inactive | – |
| O=C(OCCOCCOC(=O)c1ccccc1)c1ccccc1 | inactive | – |
| CCCCCCCCC(=O)O | inactive | – |
| CC1=C(/C=C/C(C)=C/C=C/C(C)=C/C(=O)O)C(C)(C)CCC1 | inactive | – |
| NC(=O)N(O)[C@@H]1C=C[C@H](Oc2cccc(Oc3ccc(F)cc3)c2)C1 | – | 3.97 µM (active) |
| NC(=O)N1C(=O)C(C(=O)c2cc(Cl)cs2)c2cc(F)c(Cl)cc21 (stereo not given) | – | 20 µM (active) |
| CC(C)(C)c1cc(C(C)(C)C)c(O)c(C(C)(C)C)c1 | inactive | – |
| CC(C)(C)c1ccc(O)c(C(C)(C)C)c1 | – | 17.7 µM (active) |
| CCCCCCCCCCCCN1CCCC1=O | – | 27.4 µM (active) |
| O=C(O)Cc1cc(I)c(Oc2cc(I)c(O)c(I)c2)c(I)c1 | inactive | – |

| Structure (SMILES) | outcome | AC50 |
| --- | --- | --- |
| COC(=O)CCCCC(=O)OC | inactive | – |
| OCCC(F)(F)C(F)(F)C(F)(F)C(F)(F)C(F)(F)C(F)(F)F | inactive | 45.8 µM (active) |
| CCCCCCCCCCCCc1ccccc1S(=O)(=O)O | inactive | – |
| CN(C)C=O | inactive | – |
| O=c1c(-c2ccc(O)cc2)coc2cc(O)ccc12 | inactive | – |
| NCC(F)(F)C(F)(F)C(F)(F)C(F)(F)C(F)(F)C(F)(F)C(F)(F)F | inactive | – |
| Cc1cc(C)c(O)c(C)c1 | inactive | – |
| CC[C@H](c1ccc(O)cc1)[C@@H](CC)c1ccc(O)cc1 | – | 31.5 µM (active) |
| ClC1=C(Cl)C(Cl)(Cl)C(Cl)=C1Cl | – | 11.4 µM (active) |
| CC#C[C@]1(O)CC[C@H]2[C@@H]3CCC4=CC(=O)CCC4=C3[C@@H](c3ccc(N(C)C)cc3)C[C@@]21C | – | 27.9 µM (active) |
| C#C[C@]1(O)CC[C@H]2[C@@H]3CCC4=CC(=O)CC[C@@H]4[C@H]3CC[C@@]21C | – | 5.96 µM (active) |
| CC(O)CO (stereo not given) | inactive | – |
| OCCC(F)(F)C(F)(F)C(F)(F)C(F)(F)C(F)(F)C(F)(F)C(F)(F)C(F)(F)F | inactive | 15.8 µM (active) and 17.4 µM (active) |
| CCCCOCCO | inactive | – |
| CC(C)(C)c1cccc(C(C)(C)C)c1O | inactive | – |
| CCCCC(CC)COC(=O)CCCCC(=O)OCc1ccccc1 (stereo not given) | inactive | – |
| O=C(O)c1ccccc1C(c1ccc(O)cc1)c1ccc(O)cc1 | inactive | – |
| CCCCCCCCCCCCCC[N+](C)(C)C | – | 5.37 µM (active) |
| CN1CCC[C@H]1c1cccnc1 | inactive | – |
